Results reported in PubChem BioAssay (NCI).
Compounds without any hit were thinned out: in the full panel of roughly 79,000, 15% have a hit. Values without a mark were called inactive. The source made the active and inactive calls. No stated cut-off is given here; in the data, active means growth inhibition above about 70%; inactive means the rest. Where a SMILES comes first, the peptide text is derived from it. The star is where a group is joined. ONp = O=[N+]([O-])c1ccc(O*)cc1; Cbz = O=C(OCc1ccccc1)*; OBn = c1ccc(CO*)cc1

Assays:
[1] = NCI Yeast Anticancer Drug Screen. Data for the rad50 strain (AID 155);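 further: 0% = growth of vehicle-only cultures of the same strain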; conditions: S. cerevisiae rad50 strain growth inhibition; at 50.0 µM; active compounds read high
Summary of the method: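 Inhibition values express reduced yeast growth in compound-treated cultures relative to vehicle-treated controls.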

[2] = NCI Yeast Anticancer Drug Screen. Data for the mec2-1 strain (AID 157); conditions: S. cerevisiae mec2-1 strain, at 50.0 µM, active compounds read high
Summary of the method: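 Vehicle-treated cultures served as reference for growth inhibition of compound-exposed mec2-1 yeast.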

[3] = NCI Yeast Anticancer Drug Screen. Data for the sgs1 mgt1 strain (AID 161);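 further: 0% = growth of cultures given vehicle only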; conditions: S. cerevisiae sgs1 mgt1 strain, at 50.0 µM, active compounds read high
Summary of the method: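 Inhibition of yeast growth, normalised to vehicle-treated controls, is reported for a strain bearing genetic alterations in DNA damage repair.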

[4] = NCI Yeast Anticancer Drug Screen. Data for the cln2 rad14 strain (AID 165);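 further: 0% = growth equal to vehicle treated cultures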; conditions: S. cerevisiae cln2 rad14 strain, at 50.0 µM, active compounds read high
Summary of the method: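 Each compound was tested on cln2 rad14 yeast. Inhibition of growth was calculated against vehicle-exposed controls.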

[5] = NCI Yeast Anticancer Drug Screen. Data for the bub3 strain (AID 167); conditions: S. cerevisiae bub3 mutant strain, at 50.0 µM, active compounds read high
Summary of the method: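 Steps: expose the mutant yeast strain to compound; grow alongside vehicle-treated cultures; measure growth; express inhibition against the vehicle cultures.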

[6] = NCI Yeast Anticancer Drug Screen. Data for the mlh1 rad18 strain (AID 175); conditions: S. cerevisiae mlh1 rad18 strain growth inhibition; at 50.0 µM; active compounds read high
Summary of the method: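 Vehicle-treated cultures served as the reference for growth inhibition in a yeast strain carrying DNA damage repair alterations exposed to each compound.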

SMILES	growth inhibition [1]	growth inhibition [2]	growth inhibition [3]	growth inhibition [4]	growth inhibition [5]	growth inhibition [6]
O=C(O)COc1c(Cl)cc(Cl)cc1Cl	-34.7%	-37%	-29.6%	-15.4%	-39.9%	-31.6%
COc1ccc(NC(=O)c2cc3cc(N=Nc4ccc(Br)cc4)ccc3oc2=O)cc1	-30.9%	14.4%	-15.2%	0.05%	-28.5%	-17.6%
COC(=O)c1cc(C(=O)OC)c(C(=O)OC)cc1C(=O)OC	-1.35%	-1.25%	15.8%	-37.8%	4.2%	22.1%
Cc1nc(C(N)=S)sc1C(=O)CC(=O)C(=O)Nc1ccc(Br)cc1	2.5%	-38.5%	-24.4%	1.35%	-25.8%	-14.8%
C1CN(SSN2CCSCC2)CCS1	-2.1%	-18.5%	6.5%	-100%	7.15%	-14.5%
Cc1ccc(S(=O)(=O)NN=C2CCCCC2)cc1	-3.45%	-11.4%	-1.3%	-19.4%	-14.5%	-11.8%
c1ccn2cncc2c1	17%	17%	13.1%	23.1%	20.7%	15.1%
CC(=O)C(CCN(C)C)(c1ccccc1)C1CCCCC1 (stereo unspecified)	-12.2%	-15.2%	-2.85%	-6.65%	-10.5%	-3.6%
COCC1(c2ccccc2)C(=O)N(C)C(=O)N1C (stereo unspecified)	-7.6%	2.5%	-6.25%	-6.3%	-9.85%	5.25%
COc1cc(CCCCC(=O)O)ccc1OC(=O)c1ccccc1	-15.6%	-4.85%	1.85%	2.05%	-6.3%	-5.1%
CCOc1ccccc1N=Nc1c(C)nn(C(=S)SC)c1OCC	22.5%	18.4%	26.4%	30.2%	14%	39.2%
Cc1nc(C(Cl)(Cl)Cl)nc(C(Cl)(Cl)Cl)n1	19.9%	47%	27.2%	9%	18.4%	20.4%
CCN(CC)C(=O)C1Cc2ccccc2N(C)C1 (stereo unspecified)	-16.6%	-8.5%	-10.4%	-41.5%	3.05%	-2.85%
Cc1noc(N)c1Sc1ccc(Br)cc1	98.7% (active)	98.8% (active)	99% (active)	98.5% (active)	98.8% (active)	99.1% (active)
COc1cc(C2c3cc4c(cc3OC(NNC(N)=O)C2C)OCO4)cc(OC)c1OC (stereo unspecified)	-4.1%	6.4%	6.7%	-19.6%	11.5%	10.4%
CNC(=O)C(C)NC(=O)C(Cc1ccccc1)NC(=O)OC(C)(C)C (stereo unspecified)	-10.2%	-57.7%	-16.2%	-28.8%	-19.2%	1.05%
C[N+](C)([O-])CCNC(=O)c1cccc2cc3ccccc3nc12	-9.8%	-8.9%	-23.5%	4.3%	10.2%	-46%
COc1c(NC(=O)Nc2ccc(F)c([N+](=O)[O-])c2)cccc1[N+](=O)[O-]	7.85%	22.1%	10%	2.8%	20.1%	27.8%
O=C(CNC(=O)C(CCC(=O)OCc1ccccc1)NC(=O)OCc1ccccc1)NCC(=O)NC(CO)C(=O)NCC(=O)Oc1ccc([N+](=O)[O-])cc1 (stereo unspecified) (Cbz-E(OBn)GGSG-ONp; configuration not given here)	3.75%	8.05%	21.4%	-7.85%	1.65%	20.4%
CC(=O)N(C(=O)CC(=O)N/N=C\c1ccc(Br)c(N(CCC#N)CCC#N)c1)c1ccc(Cl)cc1	7.7%	0.6%	8.1%	-7.8%	6.2%	-3.35%
CC(C)C[C@H](NC(=O)[C@H](CCc1ccccc1)NC(=O)c1ccc2ccccc2n1)B(O)O	60.8%	64.7%	55.5%	73.8% (active)	84.7% (active)	82.5% (active)

SMILES	growth inhibition [1]	growth inhibition [2]	growth inhibition [3]	growth inhibition [4]	growth inhibition [5]	growth inhibition [6]
CN(C)CCC1(C2=CCCC2)CC/C(=C\c2ccccc2)C1=O (stereo unspecified)	16.9%	-17.8%	-5.6%	14.7%	-45.6%	2.5%
O=C(O)c1ccc(Cl)cc1C(=O)c1ccc(Cl)cc1	1.25%	8.75%	-2.55%	-42.9%	-1.7%	-13.1%
N#CCC(=O)N/N=C\C(O)C(O)C(O)C(O)CO (stereo unspecified)	0.1%	2.6%	-10.8%	-1.45%	4.5%	11.1%
COc1cc2c(c3c1CCC(C)(C)O3)Cc1c(cc(OC)c(OC)c1CCC(C)(C)O)O2	41.8%	-3.9%	3.6%	0.4%	3%	7.6%
COc1ccc(NC(=S)N(CCC#N)C2CCCCC2)cc1	-1.1%	-24.3%	-3%	16.8%	-1.5%	-4.05%
CC1=Nc2ccccc2NC2(C1)C(C1COC(C)(C)O1)OC1OC(C)(C)OC12 (stereo unspecified)	9.95%	13.8%	20.3%	21.5%	2.1%	17.9%
COC(=O)c1nc(N)nc(C(=O)OC)c1C(=O)C(C)(C)C	-11.1%	-10.8%	-25.9%	-23.6%	-41.6%	-28.8%
N#CSCCOCCOC(=O)NC1CCCCC1	10.2%	4.75%	14.7%	5.25%	16.2%	14.6%
Cc1ccc(C(=O)c2ccccc2Cc2cccc3ccccc23)c(C)c1	4.35%	6.6%	1.2%	-13.7%	12.6%	-14.5%
N#C/C(=C\c1ccco1)C(=O)Nc1ccc(Br)cc1	27.9%	-3.75%	1.65%	-35.8%	9.1%	23.8%
CCCCCCC(=O)/C=C/c1ccc(Cl)cc1	11.9%	-22.1%	-3.1%	-6.5%	16.2%	-15.6%
O=c1[nH]c2cccnc2[nH]c1=O	-8%	-44%	-32.8%	4%	-32.5%	-2.05%
C[OH2+].[Cl][Cu+].[Cl][Cu+].[NH-]CCC([OH2+])CC[NH-]	-9.1%	-12.2%	-14.4%	-57.5%	-2.8%	8.2%
Cn1c(=O)cc2[nH]c3ccccc3n2c1=O	9.5%	22.4%	-10%	-5.7%	4.6%	-19.7%
CCN(CC)C(=O)c1ccc[n+](Cc2ccc(Cl)c(Cl)c2)c1	3.15%	-8.25%	-8.75%	6.45%	1.2%	9.25%
CSC1NC(c2ccc(Cl)cc2)=C(C#N)C(=O)N1C1OCC(OC(C)=O)C(OC(C)=O)C1OC(C)=O (stereo unspecified)	-10%	-23.6%	-24.2%	-3.85%	-8.6%	-8.8%
O=C(CN1CCN(c2ccccc2)CC1)N1CCc2c([nH]c3ccccc23)C1c1cccnc1 (stereo unspecified)	2.45%	-19.8%	-19.6%	28.6%	4.35%	-21.6%
CN1C(=O)C(=C2CCCCC2)SC1=S	0.55%	7.8%	-11.6%	-4.3%	2.8%	2.15%
CC1=C(C(=O)CC(=O)C(=O)Nc2ccc(Cl)cc2Cl)Sc2ccccc2N1	-5.65%	-11.2%	-20.1%	-6.1%	2.55%	3.45%
COc1cccc(NC(=O)N/C(=C/c2ccc(N(CCC#N)CCC#N)cc2)NC(=O)c2cc([N+](=O)[O-])ccc2Cl)c1	30.8%	16%	-3.15%	-10.1%	-6.8%	36.5%
